A selection: hits, their analogues and other compounds. The true share with any hit is near 21%.
DT40 TDP1 CPT = DT40-hTDP1 cell growth loss with CPT; chicken DT40 Tdp1-/-;hTDP1 cells + 20 nM CPT, ATP luminescence, 48 h; Potency, µM (titrated, usually from 46.2 µM), without a hit: at the highest dose activity change, negative = growth inhibition, usual class: inhibitors; actives 12% (n = 420,000); AID 686979; further: potency means the concentration at half of the fitted maximal effect; nearly all actives have a fitted effect of over 55% in size
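Chicken DT40 Tdp1-/- cells complemented with human TDP1, 400 cells/well, exposed to compounds plus 20 nM camptothecin for at least 48 h at 37 C; viability read as ATP content by CellTiter-Glo luminescence.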
ELG1 DNA repair = ELG1-dependent DNA repair inhibition; HEK293T ELG1-luciferase reporter, luminescence, 16 h; DNA damage induced by 5-fluorouridine; Potency, µM (doses to about 46.1 µM), inactives show at the highest dose activity change, negative = inhibition, most hits filed as inhibitors; actives 2.3% (n = 330,000); AID 504467; further: potency means the concentration at half of the fitted maximal effect; nearly all actives have a fitted effect of over 55% in size
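Step one: seed 2,000 cells per well. Step two: pin-transfer compound or DMSO alongside 5-fluorouridine. Step three: incubate 16 hr, 37 °C, 5% CO2. Step four: add ONE-Glo, wait 30 min, read luminescence.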
RORg inh = blocks mouse ROR gamma transcriptional activity. P51450. Drosophila S2 Gal4-RORgamma UAS-luciferase reporter, 20 h. Potency, µM (titrated, usually from 53.6 µM), for the others: top-dose activity change, negative = inhibition, hits mostly inhibitors. actives 5.4% (n = 310,000). AID 2551; further: potency means the concentration at half of the fitted maximal effect; nearly all actives have a fitted effect of over 60% in size
Target sequence (P51450 whole entry, looked up, the tested form may be a part): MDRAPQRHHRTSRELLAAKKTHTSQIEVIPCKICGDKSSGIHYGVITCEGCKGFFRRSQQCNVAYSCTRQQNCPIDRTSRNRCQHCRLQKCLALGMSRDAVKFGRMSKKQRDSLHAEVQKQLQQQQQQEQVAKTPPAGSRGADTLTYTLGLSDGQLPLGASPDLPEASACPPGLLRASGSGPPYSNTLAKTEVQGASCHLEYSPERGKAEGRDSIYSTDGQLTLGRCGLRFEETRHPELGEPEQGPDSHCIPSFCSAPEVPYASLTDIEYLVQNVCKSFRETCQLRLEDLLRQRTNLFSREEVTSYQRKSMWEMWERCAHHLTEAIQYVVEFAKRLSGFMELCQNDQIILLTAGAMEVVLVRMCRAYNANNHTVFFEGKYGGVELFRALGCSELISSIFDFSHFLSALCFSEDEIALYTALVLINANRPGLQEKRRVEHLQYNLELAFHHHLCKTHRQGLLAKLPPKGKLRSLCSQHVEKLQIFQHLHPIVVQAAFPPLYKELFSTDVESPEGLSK
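Schneider cells (Drosophila), stable Gal4 DBD–ROR gamma + UAS-luc; 1 hr cmpd preincubation; Cu2+ induction 700 uM final; 20 hr ambient; luminescence.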
IL-1B inflam inh = blocks inflammasome-driven IL-1 beta release; AID 743279; activity change, % at 57.5 µM; actives 4.7% (n = 360,000); THP-1 LPS/ATP IL-1B secretion, AlphaLISA, 16 h; stronger effect = lower value; in the data active means activity change below about -50%; inconclusive means mostly about -30% to -49%
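THP-1 cells pretreated 1 hr with compounds (up to 57.5 uM final), then stimulated with LPS (250 ng/mL final) plus ATP (1.25 mM final); secreted IL-1B measured by AlphaLISA after 16 hr, decreased signal indicating inhibition.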
TDP1 cell noCPT = qHTS for Inhibitors of human tyrosyl-DNA phosphodiesterase 1 (TDP1): qHTS in cells in absence of CPT | AID 686978, 2013 | DT40 Tdp1-/- hTDP1 cells, no CPT, ATP luminescence, 48 h | Potency, µM (titrated, usually from 46.2 µM), for inactives: at the highest dose activity change, negative = growth inhibition, actives largely listed as inhibitors | actives 15% (n = 420,000); further: potency means the concentration at half of the fitted maximal effect; nearly all actives have a fitted effect of over 55% in size
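Seeded 400 DT40-hTDP1 cells/well (vehicle DMSO, no 20 nM CPT); pinned compounds; ≥48 hr at 37 °C; CellTiter-Glo luminescence as viability measure.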
Gal4-VP16 FLuc = Gal4-VP16 reporter inhibition counter-screen; Potency, µM (highest dose often 53.6 µM), without a hit: at the top dose activity, negative = inhibition, most hits filed as inhibitors; AID 2546; Drosophila S2 Gal4-VP16 UAS-luciferase, luminescence, 20 h; actives 3.5% (n = 310,000);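 further: Gal4-VP16 expression switched on by copper sulfate through the metallothionein promoter; potency means the concentration at half of the fitted maximal effect; nearly all actives have a fitted effect of over 50% in size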
* marks the source's active call; other numbers are inactive results; [ ] = dose if it differs, or a comment. Unless noted, the call rests on the fitted dose curve; in most records, active means well fitted curve in the direction sought with a large enough effect; inconclusive means small, poorly fitted or top-dose-only effect, or another doubt; inactive means no such curve, though single readings can be large; an effect the other way counts as inactive or inconclusive. On the % scale 0 is the no-effect control and ±100 the full control effect.

Results for O=C1C=CC(=O)c2c(O)c(Cl)c(Cl)c(O)c21 ?
DT40 TDP1 CPT: inconclusive; RORg inh: inconclusive; TDP1 cell noCPT: 2.1µM*; Gal4-VP16 FLuc: -5%

How did COc1ccc(C(CCN2CCN(c3ccccc3)CC2)c2c(O)cc(OC)cc2OC)cc1 (configuration not stated) do in these assays?
DT40 TDP1 CPT: 16µM*; ELG1 DNA repair: 3%; RORg inh: 0%; IL-1B inflam inh: -7; TDP1 cell noCPT: 21µM*; Gal4-VP16 FLuc: -1%

What do the screens show for `CSCCC(c1nnnn1C(C)(C)C)N1CCN(C/C=C/c2ccccc2)CC1` (configuration not stated)?
DT40 TDP1 CPT: inconclusive; IL-1B inflam inh: -9; TDP1 cell noCPT: inconclusive

What do the screens show for `COC(=O)c1cccnc1-n1c(=O)c2cccnc2n(Cc2cccc([N+](=O)[O-])c2)c1=O`?
DT40 TDP1 CPT: inconclusive; ELG1 DNA repair: 8%; RORg inh: 5%; IL-1B inflam inh: 0; TDP1 cell noCPT: 12µM*; Gal4-VP16 FLuc: 7%

How did c1cc2c(c(CC3CO3)c1CC1CO1)OCCOCCOCCOCCO2 (configuration not stated) do in these assays?
DT40 TDP1 CPT: 2.1µM*; IL-1B inflam inh: 6; TDP1 cell noCPT: 2.3µM*

What do the screens show for `Cc1ccc2c(c1)-c1nc(-c3ccc(Cl)cc3)cc(-c3coc4ccccc4c3=O)c1CO2`?
DT40 TDP1 CPT: -17%; TDP1 cell noCPT: -5%

Results for O=[N+]([O-])c1cc(-c2nc(-c3ccncc3)no2)cc([N+](=O)[O-])c1 ?
DT40 TDP1 CPT: 10µM*; ELG1 DNA repair: -3%; RORg inh: -44%; IL-1B inflam inh: 32; TDP1 cell noCPT: 10µM*; Gal4-VP16 FLuc: -18%

What do the screens show for `Cc1cc(C)nc(SCC(=O)N/N=C/C=C/c2ccccc2)n1`?
DT40 TDP1 CPT: inconclusive; ELG1 DNA repair: 0%; RORg inh: -35%; IL-1B inflam inh: -3; TDP1 cell noCPT: inconclusive; Gal4-VP16 FLuc: inconclusive

What do the screens show for `Nc1nc2c(F)cccc2s1`?
DT40 TDP1 CPT: -3%; ELG1 DNA repair: inconclusive; RORg inh: 21%; IL-1B inflam inh: 28; TDP1 cell noCPT: 2%; Gal4-VP16 FLuc: -4%

How did COc1ccc(-n2c(=O)c3ccccc3n(Cc3ccccc3C)c2=O)c(OC)c1 do in these assays?
DT40 TDP1 CPT: 21µM*; TDP1 cell noCPT: inconclusive

What do the screens show for `CCOCCCN(C(=O)c1snc(C(N)=O)c1N)C(C(=O)NC1CCCC1)c1ccc(F)cc1` (configuration not stated)?
DT40 TDP1 CPT: -8%; ELG1 DNA repair: 0%; RORg inh: 3%; IL-1B inflam inh: 1; TDP1 cell noCPT: -17%; Gal4-VP16 FLuc: 12%

What do the screens show for `O=C(/C=C/c1ccccc1O)c1ccc(Cl)cc1`?
DT40 TDP1 CPT: 21µM*; ELG1 DNA repair: 13%; RORg inh: inconclusive; IL-1B inflam inh: inconclusive; TDP1 cell noCPT: 23µM*; Gal4-VP16 FLuc: inconclusive

How did CC(C)CNC(=O)c1cccc2c1-c1ccccc1C2=O do in these assays?
DT40 TDP1 CPT: 19%; ELG1 DNA repair: 2%; RORg inh: 8%; IL-1B inflam inh: 29; TDP1 cell noCPT: 6%; Gal4-VP16 FLuc: 1%

How did CCOC(=O)[C@]12CCCC=C1N(CCC1=CCCCC1)C(=O)[C@H](CC(=O)NCc1cccc3ccccc13)C2 do in these assays?
DT40 TDP1 CPT: inconclusive; IL-1B inflam inh: 13; TDP1 cell noCPT: 16µM*

How did Brc1ccc2c(c1)CN1CCCC1=N2 do in these assays?
DT40 TDP1 CPT: 13µM*; ELG1 DNA repair: 4%; RORg inh: -31%; IL-1B inflam inh: -8; TDP1 cell noCPT: 21µM*; Gal4-VP16 FLuc: -17%

How did Cc1ccc(N(C(=O)Cc2cccs2)C(C(=O)NC2CCCC2)c2ccncc2)cc1 (configuration not stated) do in these assays?
DT40 TDP1 CPT: inconclusive; ELG1 DNA repair: -1%; RORg inh: 8%; IL-1B inflam inh: 6; TDP1 cell noCPT: -25%; Gal4-VP16 FLuc: 5%

Results for CC(=O)c1ccc(NC(=O)C2CCCN(S(=O)(=O)c3cn(C)cn3)C2)cc1 (configuration not stated) ?
DT40 TDP1 CPT: -5%; TDP1 cell noCPT: -13%

Results for COCCCNC(=O)c1ccc([N+](=O)[O-])cc1 ?
DT40 TDP1 CPT: -29%; ELG1 DNA repair: 18%; RORg inh: 14%; IL-1B inflam inh: 53; TDP1 cell noCPT: -12%; Gal4-VP16 FLuc: 30%

What do the screens show for `COc1cccc(C(=O)N2CCCC(Nc3ccc(C)c(C)c3)C2)c1` (configuration not stated)?
DT40 TDP1 CPT: -39%; ELG1 DNA repair: 5%; RORg inh: 27%; IL-1B inflam inh: -3; TDP1 cell noCPT: -12%; Gal4-VP16 FLuc: -11%

What do the screens show for `COc1ccc(CNC(=O)C(=O)NCC(c2ccco2)S(=O)(=O)c2cccs2)cc1` (configuration not stated)?
DT40 TDP1 CPT: -14%; TDP1 cell noCPT: inconclusive

How did Cc1c(N=c2scc(-c3ccccc3)n2CCO)c(=O)n(-c2ccccc2)n1C do in these assays?
DT40 TDP1 CPT: -8%; ELG1 DNA repair: -5%; RORg inh: 0%; IL-1B inflam inh: 9; TDP1 cell noCPT: inconclusive; Gal4-VP16 FLuc: 6%

What do the screens show for `COc1ccccc1-n1cc(CN2CCC3(CCC(CNC(=O)c4ccccc4)O3)CC2)cn1` (configuration not stated)?
DT40 TDP1 CPT: 17%[9.04 µM]; TDP1 cell noCPT: -27%

How did Cc1ccc(S(=O)(=O)N2C(=O)CCC2C(=O)Nn2cnnc2)cc1 (configuration not stated) do in these assays?
DT40 TDP1 CPT: 4%; ELG1 DNA repair: -1%; RORg inh: inconclusive; IL-1B inflam inh: 40; TDP1 cell noCPT: 1%; Gal4-VP16 FLuc: -4%

Results for COc1ccc(C(=O)NCC2(c3ccccc3)CCCC2)c(OC)c1 ?
DT40 TDP1 CPT: 9.2µM*; ELG1 DNA repair: -28%; RORg inh: 12%; IL-1B inflam inh: 25; TDP1 cell noCPT: 6.5µM*; Gal4-VP16 FLuc: -7%

How did C=C1c2cccc(OC)c2O[C@H](C(=O)OCC)[C@@H]1CCC(C)C do in these assays?
RORg inh: 36%; Gal4-VP16 FLuc: 4%

Results for CCc1nc2ccc(C(=O)N3CCN(C(=O)c4ccco4)CC3)cn2c1N(CC)CCOC ?
DT40 TDP1 CPT: -5%; IL-1B inflam inh: 0; TDP1 cell noCPT: -11%

How did COc1ccc(N=Nc2ccc(O)c3ncccc23)cc1 do in these assays?
DT40 TDP1 CPT: 2.1µM*; ELG1 DNA repair: 2%; RORg inh: 0.13µM*; IL-1B inflam inh: 93; TDP1 cell noCPT: 1.5µM*; Gal4-VP16 FLuc: inconclusive

Results for COc1cc(C(=O)NNC(=S)NC(=O)c2ccc(Cl)cc2)cc(OC)c1OC ?
DT40 TDP1 CPT: inconclusive; ELG1 DNA repair: -1%; RORg inh: inconclusive; IL-1B inflam inh: 21; TDP1 cell noCPT: 23µM*; Gal4-VP16 FLuc: inconclusive

Screens: PubChem, National Center for Advancing Translational Sciences (NCATS)
